# Assay results: PubChem BioAssay
# Where “and” joins values, the source holds several entries; their conditions need not be identical. Equal entries are not always repeated. For part of these data: Entries with a potency or affinity are not part of this list. Calls of active or inactive are those of the source.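 Rule for the calls, unless noted: active = dose-response curve with midpoint inside the tested range, moderate steepness, significant amplitude and little compound fluorescence or bead-attachment interference; inactive = the rest.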
# Columns and labels:
# [1] = target: GTPase HRas (Homo sapiens) (UniProt P01112); test: inhibitors of GTP binding to wildtype Ras, dose response, biochemical, multiplex bead flow cytometry (AID 1335;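 active = fitted half-maximal concentration within 10 nM to 100 µM, steepness 0.5 to 2, significant signal drop, low assay interference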); conditions: bead-based flow cytometry, Bodipy-GTP binding to GST-Ras; at 100 µM (top of the series) unless noted
# [2] = target: Ras-related C3 botulinum toxin substrate 1 (Homo sapiens) (UniProt P63000); test: wildtype Rac1 GTP binding inhibitors, dose response, biochemical, multiplex bead flow cytometry (AID 1340;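 active = dose curve with midpoint inside tested range, moderate steepness, plateau gap beyond fit error, low compound glow and bead-link interference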); conditions: GST-Rac1 beads, Bodipy-FL-GTP binding; at 100 µM (top of the series) unless noted
# [3] = target: GTPase HRas (Homo sapiens) (UniProt P01112); test: activated Ras mutant GTP binding inhibitors, dose response, biochemical, multiplex bead flow cytometry (AID 1341);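 note: GST-tagged constitutively activated Ras mutant immobilized on beads and multiplexed with other GTPases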
# [4] = test system: Ras-related protein Rab-7a (dog), GTP binding; test: Rab7 GTP binding inhibitors, potency, dose response, biochemical, wildtype, multiplex bead flow cytometry (AID 1336; call rule not given here)
# [5] = target: Cell division control protein 42 homolog (Homo sapiens) (UniProt P60953); test: wildtype Cdc42 GTP-binding inhibitors, dose response, biochemical, multiplex bead flow cytometry, Bodipy-FL-GTP (AID 1334;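 active = fitted half-maximal concentration within the tested range, moderate curve steepness, significant signal drop, and little compound fluorescence or bead-linkage interference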); conditions: bead-based flow cytometry, Bodipy-FL-GTP binding to GST-Cdc42; at 100 µM (top of the series) unless noted
# Cell division control protein 42 homolog (Homo sapiens), sequence (P60953 whole entry, looked up): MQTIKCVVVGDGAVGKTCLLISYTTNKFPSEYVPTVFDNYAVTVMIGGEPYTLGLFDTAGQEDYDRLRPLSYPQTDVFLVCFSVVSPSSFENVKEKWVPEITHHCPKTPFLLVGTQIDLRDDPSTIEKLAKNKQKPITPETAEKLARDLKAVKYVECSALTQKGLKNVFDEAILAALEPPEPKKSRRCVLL
# GTPase HRas (Homo sapiens), sequence (P01112 whole entry, looked up): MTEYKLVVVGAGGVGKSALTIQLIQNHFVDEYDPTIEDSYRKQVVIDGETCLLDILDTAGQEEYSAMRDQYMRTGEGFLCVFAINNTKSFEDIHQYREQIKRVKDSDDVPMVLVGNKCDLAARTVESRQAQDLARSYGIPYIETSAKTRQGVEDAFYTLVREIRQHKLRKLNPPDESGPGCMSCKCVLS
SMILES,"GTP binding, percent of control [1]","GTP binding signal, raw median fluorescence (lower = inhibition) (MCF (arbitrary fluorescence units)) [2]",outcome [3],outcome [4],"fluorescence, percent of control (lower = inhibition) [5]"
COC(=O)c1cccnc1SCCc1ccccc1,125%,72.5,inactive,,
COc1ccc(-c2cc(=O)c3cc(OC)ccc3[nH]2)cc1,,229,,,
CC(C)C(NCc1c(Cl)cccc1Cl)C(=O)O (stereo unspecified),81.2%,,inactive,,
O=C(O)c1ccccc1Sc1ncnc2sc3c(c12)CCC3,118%,,inactive,,
CCc1ccc(NS(=O)(=O)c2ccc3[nH]cc(C(=O)N4CCc5ccccc54)c(=O)c3c2)cc1,62.6%,167,inactive,inactive,
CCOC(=O)c1cc([N+](=O)[O-])c([N+](=O)[O-])cc1NC(C)=O,75%,241,inactive,inactive,
O=C(NCc1cccs1)c1cccnc1C(=O)O,84.2%,0,inactive,inactive,
NS(=O)(=O)c1ccc(N2N=C(c3ccccc3)CC2c2cccc(F)c2)cc1 (stereo unspecified),50% and 86.8%,0 and 100,inactive,inactive,
Cc1ccc(NC(=O)C2=C(c3ccccc3)S(=O)(=O)CCS2(=O)=O)cc1,79.3%,222,inactive,inactive,22.2%
CCOc1ccc(/C=C2\SC(N3CCc4ccccc4C3)=NC2=O)cc1,59.8%,,inactive,,
CCOC(=O)c1c(NC(=O)N/N=C/c2ccccc2OCC)sc(C(C)=O)c1C,,238,,,
Cc1cccc2cc(CN(Cc3cccs3)C(c3nnnn3C3CCCC3)C(C)C)c(=O)[nH]c12 (stereo unspecified),60.6%,207,inactive,inactive,
